Reference: ChEMBL document CHEMBL3988442, “University of Dundee, Small-Polar-MMV Screening Library” (2021)
The whole screen tested about 48,000 compounds, of which about 13,000 (27%) showed an effect of 50% or more. The list shows a part of the results.

test system: Wolbachia pipientis; assay: Anti-Wolbachia Cell-Based Screen; assay type: functional; set-up: scale not given: in the data most compounds retested in dose-response had high values; conditions: 5 µM

Going from `CC(C)c1noc([C@@H]2C[C@H](NS(=O)(=O)Cc3ccccc3)CN2C)n1` to `CC(C(=O)NC1CC1)S(=O)(=O)Cc1nc(Cc2ccccc2)no1` (stereo not given), the “Percent Effect” value rises from -6.361% to -3.587%.

First: CC(C)(O)CCc1ccc(C(=O)NCCC2CCCOC2)cc1 (stereo not given)
Second: CCCN(Cc1ccc(C(=O)NCC2COCCO2)c(=O)[nH]1)C1CC1 (stereo not given)
The “Percent Effect” value of the first is lower: -14.7% for the first, 2.285% for the second.

Compared with `O=C1CC[C@@H](C(=O)N2CCC(Cn3cc(C4CCCCC4)nn3)CC2)N1`, `O=C(CCC1CC1)N1CCC(n2cc(C3(O)CCCC3)nn2)CC1` is higher in “Percent Effect” value: -19.31% for the first, -0.3223% for the second.

Going from `CCc1cnc(CN2C(=O)CC3(CCSC3)C2=O)o1` (stereo not given) to `CCN1CC(C(=O)N2CCc3cc(C(N)=O)n(C)c3C2)CC1=O` (stereo not given), the “Percent Effect” value rises from -1.105% to 10.03%.

Going from `CCn1cncc1C1CC(=O)Nc2c1c(C)nn2C` (stereo not given) to `Cc1nn(C)c(C)c1C1CCCN1C(=O)c1cc[nH]n1` (stereo not given), the “Percent Effect” value rises from -2.495% to -0.5637%.

Compared with `O=S(=O)(c1cccnc1)N1C[C@@H]2CC[C@H](C1)N(Cc1ccccn1)C2`, `CCc1noc(CN(CCc2ccccc2)C2CCN(C)CC2)n1` is higher in “Percent Effect” value: 0.4176% for the first, 1.802% for the second.

Compared with `Cc1ccc(NC2(C(=O)NCCCc3c(C)n[nH]c3C)CCCC2)cc1`, `CCc1nc(C)cn1C(=O)Nc1ccc(C)cc1` is higher in “Percent Effect” value: 12.56% for the first, 109.3% for the second.

Compared with `COc1ncccc1NC(=O)NC(C)(C)c1ncc(C)s1`, `CCC(C)(NCC(=O)Nc1ccccc1)c1nc(C)cs1` (stereo not given) is lower in “Percent Effect” value: 4.256% for the first, -1.246% for the second.

First: CCc1nnc2n1CC(CNc1cnc3ccccc3n1)CC2 (stereo not given)
Second: CCc1nc(CN(CCc2ccccc2)C2CCN(C)CC2)no1
The “Percent Effect” value of the first is lower: -8.213% for the first, 22.84% for the second.

Compared with `NC(=O)CN1CCCC1c1csc(Nc2cnccn2)n1` (stereo not given), `NC(=O)CN1CCC(c2csc(Nc3cnccn3)n2)CC1` is higher in “Percent Effect” value: 66.85% for the first, 117.3% for the second.

Going from `NC(=O)CN1CCC(C(=O)NCc2nc(-c3ccc(F)cc3)cs2)CC1` to `O=C(CS(=O)(=O)Cc1ccc(F)cc1)NC1CCCCNC1=O` (stereo not given), the “Percent Effect” value rises from 0.3881% to 104.6%.

Compared with `OCCN1CCC(c2csc(Nc3cnccn3)n2)CC1`, `O=C(c1cc[nH]n1)N1CCCC1c1cncc(CN2CCOCC2)n1` (stereo not given) is higher in “Percent Effect” value: 83.21% for the first, 91.81% for the second.

Going from `COc1ccccc1CNC(=O)C(C)N1CC(n2cc(C)cn2)C1` (stereo not given) to `COc1ccccc1CN(Cc1nc(C)no1)C1CC1`, the “Percent Effect” value rises from -24.87% to 102.6%.

Compared with `CN(C)c1cc2c(nn1)CCN(C(=O)c1cc3c(s1)CCOC3)C2`, `Cc1ncnc2c1CCN(C(=O)c1ccsc1)CC2` is lower in “Percent Effect” value: -8.36% for the first, -12.52% for the second.

Going from `CCC(NCc1ccccc1Cl)c1ccccc1OCC(=O)NC` (stereo not given) to `O=C(CS(=O)(=O)Cc1ccc(F)cc1)NCc1ccccc1F`, the “Percent Effect” value falls from -10.16% to -12.49%.

First: O=C(c1cn2cc(Cl)ccc2n1)N1CCC(CCn2cccn2)CC1
Second: CO[C@H]1CN(C(=O)c2cn3cc(C)ccc3n2)CC[C@@]12CCCO2
The “Percent Effect” value of the first is lower: 2.946% for the first, 93.74% for the second.

Going from `COCCN1C[C@@H](C)[C@@]2(COCCN(C(=O)c3cccc(C)n3)C2)C1.O=C(O)C(F)(F)F.O=C(O)C(F)(F)F` to `Cc1cccc(C(=O)N2CC(C(=O)NCC3CC3)C3(CCOCC3)C2)n1.O=C(O)C(F)(F)F` (stereo not given), the “Percent Effect” value falls from -4.007% to -7.832%.

First: CO[C@H]1CN(C(=O)c2cccc(C)n2)CC[C@@]12CCCO2
Second: COc1cc(C)nc(N2CCN(C(=O)c3ccc[nH]3)CC2)n1
The “Percent Effect” value of the first is higher: 114.9% for the first, 4.964% for the second.

Compared with `COCc1cn([C@@H]2c3ccccc3C3(CCNCC3)[C@H]2O)nn1`, `COc1ccccc1CCc1nc(CC2CCN(C)CC2)no1` is higher in “Percent Effect” value: -6.385% for the first, 0.6251% for the second.

First: CC(=O)c1c(C)nn(CC(=O)Nc2ccc(F)cc2)c1C
Second: CCc1nc(C)cn1C(=O)Nc1ccc(F)cc1
The “Percent Effect” value of the first is lower: 6.274% for the first, 113% for the second.

Going from `CN(C)Cc1nn(C)c2c1CN(C(=O)Nc1ccc(F)cc1)C2` to `CN(C)c1nc2n(c(=O)n1)CCN2C(=O)Nc1ccccc1`, the “Percent Effect” value rises from -7.35% to 0.604%.

Compared with `Cc1ccc(NC(=O)N2CCN(Cc3noc(C4CC4)n3)CC2)cc1`, `Cc1ccc(NC(=O)C2=CN=S=N2)cc1` is lower in “Percent Effect” value: 4.61% for the first, -3.511% for the second.

First: CCc1nc(C)cn1C(=O)Nc1ccccc1
Second: Cc1nc(N2CCN(C(=O)c3ccccc3)CC2)c2cnn(C)c2n1
The “Percent Effect” value of the first is lower: 107.6% for the first, 113.9% for the second.

First: Cc1cc(=O)n2ncnc2n1CC(O)c1ccccc1F (stereo not given)
Second: CC(C)c1noc(CN(Cc2ccccc2F)C2CC2)n1
The “Percent Effect” value of the first is lower: -9.153% for the first, 5.507% for the second.

Going from `CN(C)S(=O)(=O)N1CC[C@]2(C[C@@H](OCC3CC3)CO2)C1` to `CN(C)CCC1CCCCN1Cc1cnn(C)c1C1CC1` (stereo not given), the “Percent Effect” value falls from 9.447% to -0.7786%.

First: Cc1cc2c(cc1CN1CCCCC1CCn1ccnc1C)OCO2 (stereo not given)
Second: Cc1c(CN2CCCC2c2cncc(CN3CCCC3)n2)cnn1C (stereo not given)
The “Percent Effect” value of the first is lower: 17.86% for the first, 74.36% for the second.

Compared with `CN(C)CCOCC1CN(C(=O)c2cccn2C)Cc2ccnn2C1.O=C(O)C(F)(F)F.O=C(O)C(F)(F)F` (stereo not given), `COc1ccc(C2(C(=O)N3C[C@@H](C(=O)O)[C@H](C(C)C)C3)CC2)cc1` is higher in “Percent Effect” value: -5.365% for the first, 6.312% for the second.

Going from `CN1CCN(S(=O)(=O)c2cccc(C#N)c2)c2ccc(F)cc21` to `CC1CCN(C)c2ccccc2N1C(=O)c1ccn(C)c(=O)c1` (stereo not given), the “Percent Effect” value falls from 4.028% to -9.489%.

Going from `CCc1nc(CN2CCCN(C(=O)C3CCOCC3)CC2)cs1` to `O=C(C1CCOCC1)N1CCCC1c1cncc(CN2CCCC2)n1` (stereo not given), the “Percent Effect” value rises from -0.509% to 74.28%.

Going from `Cc1nc(C(=O)N2CCCC2c2cncc(CN3CCCC3)n2)co1` (stereo not given) to `Cc1cc(C(=O)N2CCCC2CN2CCCC2)no1` (stereo not given), the “Percent Effect” value falls from 62.39% to 0.09079%.

First: Cc1nc(CN2CCC(NS(C)(=O)=O)CC2)co1
Second: Cc1cc(C)n(CC(=O)NC2CCCCNC2=O)n1 (stereo not given)
The “Percent Effect” value of the first is lower: -13.72% for the first, -5.953% for the second.

Going from `Cc1cccc(-c2c[nH]c(C3CCCN3C(=O)C3CCOCC3)n2)c1` (stereo not given) to `O=C1NCCCCC1NC(=O)C1(c2ccccc2)CCOCC1` (stereo not given), the “Percent Effect” value falls from 16.55% to -10.73%.

First: O=C(CS(=O)(=O)CC1CCCCC1)NC1CCCCNC1=O (stereo not given)
Second: O=C(CC1CCCCC1)NC1CCCCNC1=O (stereo not given)
The “Percent Effect” value of the first is lower: -2.84% for the first, 129.3% for the second.

Going from `O=C(CS(=O)(=O)Cc1ccccc1)NC1CCCCNC1=O` (stereo not given) to `Cc1ccccc1CS(=O)(=O)CC(=O)NC1CCCCNC1=O` (stereo not given), the “Percent Effect” value falls from 109% to 5.447%.

Compared with `O=C(CS(=O)(=O)c1ccccc1Cl)NC1CCCCNC1=O` (stereo not given), `CC(C)CS(=O)(=O)CC(=O)NC1CCCCNC1=O` (stereo not given) is higher in “Percent Effect” value: 7.591% for the first, 105% for the second.

Going from `Cn1cnc2c1CCN(CC(=O)NC1CCCCNC1=O)C2` (stereo not given) to `Cn1c(C2CC2)nc2c1CCN(CC(=O)NC1CCCCNC1=O)C2` (stereo not given), the “Percent Effect” value falls from 2.624% to -7.835%.

Going from `N#Cc1ccc(N2CCC(c3nccn3Cc3cscn3)CC2)nc1` to `Cn1ncc2c(N3CCN(C(=O)c4ccsc4)CC3)ncnc21`, the “Percent Effect” value rises from 4.95% to 110.5%.

First: Cc1nnc(CN(Cc2ccccc2C(F)(F)F)C2CC2)o1
Second: COc1ccccc1CN(Cc1nc(CC(C)C)no1)C1CC1
The “Percent Effect” value of the first is lower: -10.33% for the first, 68.8% for the second.

Compared with `COc1ccccc1CN(Cc1nc2c(cnn2C)c(=O)[nH]1)C1CC1`, `COc1ccccc1CN(Cc1nc(Cc2ccccc2)no1)C1CC1` is higher in “Percent Effect” value: 17.98% for the first, 122.2% for the second.

Going from `COc1ccc(CN(Cc2nc(C)no2)C2CCCCC2)cc1OC` to `COc1cc(CO)ccc1OCc1nc(C2CC2)no1`, the “Percent Effect” value falls from 113.8% to 5.46%.

Compared with `CN(Cc1ccc2c(c1)OCO2)Cc1nc(Cc2ccccc2)no1`, `CCN(Cc1nc(Cc2ccccc2)no1)C1CC1` is higher in “Percent Effect” value: -7.147% for the first, 93.91% for the second.

Going from `CCc1noc(C(C)N(C)Cc2ccc(OC)c(OC)c2)n1` (stereo not given) to `Cc1ccc(NC(C)C(=O)NCc2cccs2)cc1C` (stereo not given), the “Percent Effect” value falls from 9.709% to -16.27%.

First: CCCN1CC2(CCN(C)CC2)CC1C(=O)NCCn1nc(C)nc1C (stereo not given)
Second: Cc1nc(C)n(C2CCCN(C(=O)CCOCC(C)C)C2)n1 (stereo not given)
The “Percent Effect” value of the first is lower: -19.15% for the first, 96.93% for the second.

Going from `O=C(CCn1cncn1)NCC1CCS(=O)(=O)C1` (stereo not given) to `Cc1nc(C)n(C2CCCN(C(=O)CCOC(C)C)C2)n1` (stereo not given), the “Percent Effect” value rises from 0.07359% to 104.7%.

Going from `CCN(CC)CCSc1ncnc2[nH]ncc12` to `Cn1ncc2c(N3CCCN(C(=O)c4ccsc4)CC3)ncnc21`, the “Percent Effect” value rises from -13.76% to 109.6%.

Going from `Cc1cc(C(=O)NC(CC(C)C)C(=O)Nc2cc[nH]n2)c(C)o1` (stereo not given) to `CC(NC(N)=O)C(=O)N(C)Cc1cccc(C(F)(F)F)c1` (stereo not given), the “Percent Effect” value falls from 2.286% to -8.418%.

Going from `CC(CCc1ccccc1F)C(=O)NS(C)(=O)=O` (stereo not given) to `CN(C)CCn1c(=O)oc2ccc(NC(=O)CC(C)(C)C)cc21`, the “Percent Effect” value rises from -12.84% to 14.89%.

First: Cc1nc(C)n(C2CCCN(C(=O)c3cnc[nH]3)C2)n1 (stereo not given)
Second: Cc1nc(C)n(C2CCCN(C(=O)c3csc(C(C)C)n3)C2)n1 (stereo not given)
The “Percent Effect” value of the first is higher: 5.274% for the first, -3.924% for the second.

Going from `O=C1CC(NCc2cnc(-c3cccs3)nc2)CN1c1ccccc1` (stereo not given) to `Cc1nc(N2CCN(C(=O)c3ccccc3)CC2)c2c(n1)c(C)nn2C`, the “Percent Effect” value rises from 9.928% to 38.43%.

First: Cn1ncc2c(=O)[nH]c(N3CCN(C(=O)c4ccsc4)CC3)nc21
Second: Cc1nc(N2CCN(C(=O)c3ccsc3)CC2)c2cnn(C)c2n1
The “Percent Effect” value of the first is higher: 8.888% for the first, 2.047% for the second.

Going from `Cc1nc(N2CCCN(C(=O)c3ccsc3)CC2)c2cnn(C)c2n1` to `Cc1nc(N2CCN(C(=O)c3ccc(O)cc3)CC2)c2cnn(C)c2n1`, the “Percent Effect” value falls from 93.06% to 3.35%.

Compared with `CCc1nsc(N2CCCN(C(=O)c3ccsc3)CC2)n1`, `Cc1csc(N2CCCN(C(=O)c3ccsc3)CC2)n1` is higher in “Percent Effect” value: 9.27% for the first, 30.07% for the second.

In the case of `Cn1nc(C#N)c2c1CN(C(=O)c1ccsc1)CCC2`, the “Percent Effect” value is reported as -3.731%.
